Assay results as given in PubChem BioAssay (NCI).
About 83,000 compounds went through this panel and 20% of them were active in at least one assay; those are over-represented in the sample as a whole.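 Plates (96-well) were seeded with cells, treated with compound at one concentration, and incubated for 48 hours before percent growth was determined.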 A number with no mark means an inactive call. Activity calls are given as the source filed them. How the source made its calls: active means growth percent below 10; inactive means the rest.

What was measured:
Test in all cases: NCI-60 one-dose screen, 48 h (100 = growth as untreated, 0 = no growth, -100 = all killed)
Conditions in all cases: 10 µM unless noted
SK-MEL-2 melanoma = test system: SK-MEL-2 melanoma
SN12C renal = test system: SN12C renal
UO-31 renal = test system: UO-31 renal
TK-10 renal = test system: TK-10 renal
ACHN renal = test system: ACHN renal
CAKI-1 renal = test system: CAKI-1 renal
A498 renal = test system: A498 renal
MOLT-4 leukemia = test system: MOLT-4 leukemia
CCRF-CEM leukemia = test system: CCRF-CEM leukemia
EKVX NSCLC = test system: EKVX NSCLC

| SMILES | growth (SK-MEL-2 melanoma) | growth (SN12C renal) | growth (UO-31 renal) | growth (TK-10 renal) | growth (ACHN renal) | growth (CAKI-1 renal) | growth (A498 renal) | growth (MOLT-4 leukemia) | growth (CCRF-CEM leukemia) | growth (EKVX NSCLC) |
| --- | --- | --- | --- | --- | --- | --- | --- | --- | --- | --- |
| Cc1nn(-c2ccccc2)c2nc3c(nc12)C1=NCCN1C(c1ccc(Cl)cc1)N3 (configuration not stated) | 79.5% | 89.5% | 59.2% | 94.4% | 87.3% | 82.6% | 85.6% | 47.3% |  |  |
| Cc1cc(Nc2c3ccccc3nc3ccccc23)ccc1NS(C)(=O)=O | 40.7% | 39.6% | 22.7% | 56% | 9.04% (active) | 29% | 24.2% | 2.33% (active) |  |  |
| COc1cc2ccc(C(C)=O)cc2cc1OC | 108% | 95.1% | 72.4% | 138% | 91.9% |  | 65% | 127% | 118% |  |
| COc1cc(OC)c(C(=O)/C=C/c2cccc(OC(C)=O)c2)cc1CC=C(C)C |  | 62.1% |  | 162% | 74.9% | 241% | 120% | 32% | 9.5% (active) | 107% |
| Nc1cc(C(=O)O)cc(C(=O)O)c1 | 89.6% | 96.3% | 84.8% | 101% | 109% | 104% | 98% | 90.1% |  |  |
| COc1ccc(-c2cc(-c3cc4ccccc4oc3=O)n(-c3ccccc3)n2)cc1 |  | 67% |  | 141% | 73.2% | 97.1% | 91.3% |  | 94.5% | 67.5% |
| CCN(CC)CCCCCCCCNc1c2ccc(Cl)cc2nc2ccc(OC)cc12 |  | -19.7% (active) | -56.2% (active) |  | -58% (active) | -1.58% (active) | -92.5% (active) | -45.8% (active) | -26.5% (active) | -12.2% (active) |
| NNc1ccc(S(N)(=O)=O)cc1 |  |  | 91.6% |  | 105% | 97.8% |  | 102% | 9.37% (active) | 103% |
| O/N=C/c1ccncc1 | 112% | 121% | 102% | 100% | 109% |  | 101% | 111% | 95.5% |  |
| NS(=O)(=O)c1ccc(CCn2c(SCC(=O)N/N=C/c3ccccc3O)nc3ccccc3c2=O)cc1 | 14.2% |  | 70.4% | 70% | 87.4% | 60.1% | 21.7% | 21.4% | 18.7% |  |
| CC(C)(C)c1cc(C[P+](c2ccccc2)(c2ccccc2)c2ccccc2)cc(C(C)(C)C)c1O | -39.9% (active) | 12.2% | -11.4% (active) | -3.05% (active) | -10.8% (active) | -2.21% (active) | -17.1% (active) | -7.18% (active) |  |  |
| N#Cc1ccc(-c2ccc(-c3cccs3)o2)cc1F | 70.8% | 89.1% | 73.7% | 89.9% | 64% | 78.1% | 95.9% | 66.3% |  |  |
| FC(F)(F)c1cc(-c2nnc3n2N=C(Cl)CS3)cc(C(F)(F)F)c1 | 123% | 82.1% | 97.9% | 118% | 110% |  | 108% | -17.6% (active) | 20.5% |  |
| CCOC(=O)C(CCCCC(NC(C)=O)(C(=O)OCC)C(=O)OCC)(NC(C)=O)C(=O)OCC | 95.9% | 101% | 87.3% | 97.9% | 104% | 104% | 115% | 109% |  |  |
| CCS(=O)(=O)Nc1cccc(Nc2c3cccc(C)c3nc3c(C)cccc23)c1OC | 51.4% | 12.5% | 10.7% | 29.2% | -1.64% (active) | 10.7% | -1.15% (active) | -12.8% (active) |  |  |
| Cc1cccc2nc3ccccc3c(Nc3ccc(NS(C)(=O)=O)cc3)c12 | 112% |  | 21.6% | 78.6% | -27.1% (active) | 23.4% | 45.3% | -0.487% (active) |  |  |
| CCOC(=O)C#Cc1c(C(=O)OCC)nnn1[C@@H]1O[C@H](COC(C)=O)[C@@H](OC(C)=O)[C@H]1OC(C)=O | 95.8% |  | 65% | 62.3% | 53.2% | 4.56% (active) | 102% | 79.9% | 48.3% |  |
| O=C1OC(/C=C/c2ccccc2)=NC/1=C/c1ccccc1[N+](=O)[O-] | 94.7% | 104% | 66.5% | 115% | 91.8% |  | 121% | 91.1% |  |  |
| CC(=O)Oc1c(Cl)c(Cl)c(Cl)c(Cl)c1Cl | 90.1% | 94.1% | 81.6% | 101% | 95.8% |  | 86.1% | 85.6% | 83.2% |  |
